According to PubChem BioAssay (Tox21):
Results filed as inconclusive are left out. A call without a number means that no potency is given here. Calls of active or inactive are those of the source. Calls come from the whole dose curve; as a rule, active = well fitted cell-killing curve with a large enough effect in the repeat runs; inconclusive = weak or mixed curves; inactive = no such curve, though single readings can be large or run the other way.
Potency is the fitted concentration of half-maximal effect.

Experiment: qHTS assay to identify small molecule antagonists of the androgen receptor (AR) signaling pathway - cell viability counter screen (AID 743033; note: nearly all actives have a fitted effect of over 45% in size)
Conditions: AR-bla HEK293 viability, CellTiter-Glo luminescence, 16 h; series mostly up to 58.5 µM
From the text: National Center for Advancing Translational Sciences [NCATS]
NIH Chemical Genomics Center [NCGC]
U.S. Environmental Protection Agency [EPA]
National Institutes of Environmental Health Sciences [NIEHS]
National Toxicology Program [NTP]
U.S. Food and Drug Administration [FDA]
Androgen receptor (AR), a nuclear hormone receptor, plays a critical role in AR-dependent prostate cancer and other androgen related diseases. Endocrine disrupting chemicals (EDCs) and their interactions with steroid hormone receptors like AR may cause disruption of normal endocrine function as well as interfere with metabolic homeostasis, reproduction, developmental and behavioral functions. To identify the compounds that inhibit AR signaling, GeneBLAzer AR-UAS-bla-GripTite cell line (Invitrogen, Carlsbad, CA, USA) containing a beta-lactamase reporter gene under control of an Upstream Activator Sequence (UAS) stably integrated into HEK293 cells was used to screen the Tox21 10K compound library. The cytotoxicity of the Tox21 compound library against the AR-bla cell line was tested in parallel by measuring the cell viability using CellTiter-Glo assay in the same wells.
Tox21 Assay Protocol Summary:
AR-bla cells were dispensed at 2,000 cells/5 uL of assay medium per well into black wall/clear-bottom 1536-well plates using a Multidrop Combi (ThermoFisher Scientific, Waltham, MA) dispenser. After the assay plates were incubated at a 37C and 5% CO2 for 4 hr, 23 nL of compounds dissolved in DMSO, positive controls or DMSO only was transferred to the assay plate by a Pintool station (Kalypsys, San Diego, CA), followed by addition of 1 uL of agonist (R1881) in culture medium using a Bioraptr Flying Reagent Dispenser (FRD) workstation (Beckman Coulter, Indianapolis, IN, USA). The plates were incubated at a 37C and 5% CO2 for 16 h. After 1 uL of LiveBLAzerTM B/G FRET substrate was added using a Bioraptr FRD, the plates were incubated at room temperature for 2 h and fluorescence intensity was measured by an Envision plate reader (PerkinElmer, Shelton, CT). For cell viability readout that measures cytotoxicity, 4 ul/well of CellTiter-Glo reagent was added into the assay plates using a Bioraptr FRD. After 30 min incubation at room temperature, the luminescence intensity in the plates was measured using a ViewLux (PerkinElmer) plate reader.
With `CC(C)=CC=O` the Potency was “inactive”.
With `CC(=O)CC(c1ccc([N+](=O)[O-])cc1)c1c(O)c2ccccc2oc1=O` (stereo not given) the Potency was “inactive”.
With `O=C(CCCCCCCCC#CI)Oc1ccccc1` the Potency was “inactive”.
With `CC(=O)OCC(=O)[C@H]1CC[C@H]2[C@@H]3CCC4=CC(=O)CC[C@]4(C)[C@H]3CC[C@]12C` the Potency was “inactive”.
With `CCCCC(CC)C(=O)OCCOCCOCCOCCOC(=O)C(CC)CCCC` (stereo not given) the Potency was “inactive”.
With `N#C/C(=C1\SCC(c2ccccc2Cl)S1)n1ccnc1` (stereo not given) the Potency was “inactive”.
With `c1cnc2c(n1)CCCC2` the Potency was “inactive”.
For `CCCCC(=O)O[C@]1(C(=O)CO)CC[C@H]2[C@@H]3CCC4=CC(=O)CC[C@]4(C)[C@H]3[C@@H](O)C[C@@]21C`, the Potency was “inactive”.
With `Nc1ccc(S(=O)(=O)O)c(N)c1` the Potency was “inactive”.
In the case of `C=CC(=O)NCOCC(C)C`, the Potency is reported as “inactive”.
For `c1cc[c]([Bi]([c]2ccccc2)[c]2ccccc2)cc1`, the Potency was “inactive”.
For `CN1C(=O)CC(C)(c2ccccc2)C1=O` (stereo not given), the Potency was “inactive”.
With `CC1=CC(O)CC(C)(C)C1` (stereo not given) the Potency was “inactive”.
In the case of `Cc1c(C(=O)NN2CCCCC2)nn(-c2ccc(Cl)cc2Cl)c1-c1ccc(Cl)cc1`, the Potency is reported as “inactive”.
With `COCC(O)CO` (stereo not given) the Potency was “inactive”.
In the case of `C=CC(C)(O)CCCC(C)CCCC(C)CCCC(C)C` (stereo not given), the Potency is reported as “inactive”.
In the case of `C=CC(C)=CCC=C(C)C`, the Potency is reported as “inactive”.
For `Cc1cc(O)c2c(O)c3c(O)cccc3cc2c1`, the Potency was “inactive”.
In the case of `O=c1[nH]c2ccc(S(=O)CCN3CCC(Cc4ccc(F)cc4)CC3)cc2o1` (stereo not given), the Potency is reported as “inactive”.
In the case of `Cc1ccc(S)cc1`, the Potency is reported as “inactive”.
In the case of `CC#N`, the Potency is reported as “inactive”.
With `Nc1nc(Cl)nc2c1ncn2[C@@H]1O[C@H](CO)[C@@H](O)[C@@H]1F` the Potency was “inactive”.
For `Oc1ccc(Nc2ccccc2)cc1`, the Potency was “inactive”.
For `Cc1ccc(Nc2nccc(N(C)c3ccc4c(C)n(C)nc4c3)n2)cc1S(N)(=O)=O`, the Potency was “inactive”.
With `CC(=N\O)/C(C)=N/O` the Potency was “inactive”.
For `CC1CC(=O)NN=C1c1ccc(NCC(C)(C)NCC(O)COc2cc(Cl)ccc2C#N)cc1` (stereo not given), the Potency was “inactive”.
For `CC(C)OCC1CO1` (stereo not given), the Potency was “inactive”.
With `O=Cc1c(Cl)cccc1Cl` the Potency was “inactive”.
For `CC(C)C(=O)O`, the Potency was “inactive”.
With `CO[C@@]12[C@H](COC(N)=O)C3=C(C(=O)C(C)=C(N)C3=O)N1C[C@@H]1N[C@@H]12` the Potency was “inactive”.
For `COc1cc2ncnc(Nc3ccc(F)c(Cl)c3)c2cc1OCCCN1CCOCC1`, the Potency was “inactive”.
In the case of `CC1(C)C(=O)N(Br)C(=O)N1Cl`, the Potency is reported as “inactive”.
With `CCCCOC(=O)CCS` the Potency was “inactive”.
In the case of `CC(Cl)C(Cl)Cl` (stereo not given), the Potency is reported as “inactive”.
In the case of `C[N+]1(C)CCC(=C(c2ccccc2)c2ccccc2)CC1`, the Potency is reported as “inactive”.
For `COc1ccc(CCC(=O)c2c(O)cc(O[C@@H]3O[C@H](CO)[C@@H](O)[C@H](O)[C@H]3O[C@@H]3O[C@@H](C)[C@H](O)[C@@H](O)[C@H]3O)cc2O)cc1O`, the Potency was “inactive”.
For `N#C/C(=C1/SC[C@@H](c2ccc(Cl)cc2Cl)S1)n1ccnc1`, the Potency was “inactive”.
In the case of `CCC(C)=O`, the Potency is reported as “inactive”.
In the case of `CCc1nn(CCCN2CCN(c3cccc(Cl)c3)CC2)c(=O)n1CCOc1ccccc1`, the Potency is reported as 10.7 µM (active).
In the case of `O=C1NCCN1`, the Potency is reported as “inactive”.
